The values below come from article PMC7862700, “An all-to-all approach to the identification of sequence-specific readers for epigenetic DNA modifications on cytosine”.

Common to all, as to assay: DAPPL (digital affinity profiling via proximity ligation, sequencing); 10 mM Tris-HCl pH 7.5, 50 mM NaCl, 1 mM DTT, 4% glycerol, room temperature, 30 min; GST-TFs on glutathione beads, 16-mer random dsDNA library, 0.1% formaldehyde crosslink after washing; high values mean tight binding
Common to all, as to conditions: protein: recombinant; tags: N-terminal GST; dsDNA, one strand shown

For one assay, the target named is T1, ERF (Homo sapiens, UniProt P50548 1-548).
T1 sequence: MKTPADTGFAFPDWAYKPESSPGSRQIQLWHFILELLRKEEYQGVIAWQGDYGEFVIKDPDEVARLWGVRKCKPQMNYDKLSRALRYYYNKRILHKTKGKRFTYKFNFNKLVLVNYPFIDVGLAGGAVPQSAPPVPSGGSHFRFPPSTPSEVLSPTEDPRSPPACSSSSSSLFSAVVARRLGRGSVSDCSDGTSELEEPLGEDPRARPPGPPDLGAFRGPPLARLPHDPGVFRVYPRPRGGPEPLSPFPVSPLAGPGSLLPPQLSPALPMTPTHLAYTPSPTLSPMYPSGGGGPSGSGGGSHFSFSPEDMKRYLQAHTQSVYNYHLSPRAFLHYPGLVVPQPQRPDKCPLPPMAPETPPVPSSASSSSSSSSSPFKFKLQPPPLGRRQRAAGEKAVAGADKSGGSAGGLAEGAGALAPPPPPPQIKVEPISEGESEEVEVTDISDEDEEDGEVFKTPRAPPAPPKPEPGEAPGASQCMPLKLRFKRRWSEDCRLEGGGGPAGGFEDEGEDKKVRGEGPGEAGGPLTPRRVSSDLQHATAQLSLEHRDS
In outline:
(§1)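 GST fusions of human transcription factors were expressed in yeast and captured with glutathione beads. Once given DNA barcodes and pooled alongside a tag-only sample, they were incubated for 30 min at room temperature with 200 nmole of a random double-stranded 16-mer DNA library in Tris/NaCl/DTT/glycerol buffer, then washed, crosslinked (0.1% formaldehyde), proximity-ligated, PCR-amplified and sequenced on an Illumina NextSeq500. The binding signal of each hexamer is its read frequency for a factor divided by its frequency for the tag-only sample.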

The target of the next assay is T2, ETV3L (Homo sapiens, UniProt Q6ZN32 1-361).
T2 sequence: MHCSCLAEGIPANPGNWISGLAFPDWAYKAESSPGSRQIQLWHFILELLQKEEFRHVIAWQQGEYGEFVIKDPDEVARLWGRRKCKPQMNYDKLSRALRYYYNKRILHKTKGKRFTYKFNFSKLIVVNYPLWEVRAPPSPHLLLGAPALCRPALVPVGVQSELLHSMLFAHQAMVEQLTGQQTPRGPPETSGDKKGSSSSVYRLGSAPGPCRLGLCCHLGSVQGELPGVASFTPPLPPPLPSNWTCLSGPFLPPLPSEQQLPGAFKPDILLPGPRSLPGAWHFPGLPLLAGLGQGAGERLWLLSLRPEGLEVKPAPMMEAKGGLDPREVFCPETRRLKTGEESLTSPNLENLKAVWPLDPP
In outline:
as §1

A further assay deals with T3, ETS2 (Homo sapiens, UniProt P15036 1-469).
T3 sequence: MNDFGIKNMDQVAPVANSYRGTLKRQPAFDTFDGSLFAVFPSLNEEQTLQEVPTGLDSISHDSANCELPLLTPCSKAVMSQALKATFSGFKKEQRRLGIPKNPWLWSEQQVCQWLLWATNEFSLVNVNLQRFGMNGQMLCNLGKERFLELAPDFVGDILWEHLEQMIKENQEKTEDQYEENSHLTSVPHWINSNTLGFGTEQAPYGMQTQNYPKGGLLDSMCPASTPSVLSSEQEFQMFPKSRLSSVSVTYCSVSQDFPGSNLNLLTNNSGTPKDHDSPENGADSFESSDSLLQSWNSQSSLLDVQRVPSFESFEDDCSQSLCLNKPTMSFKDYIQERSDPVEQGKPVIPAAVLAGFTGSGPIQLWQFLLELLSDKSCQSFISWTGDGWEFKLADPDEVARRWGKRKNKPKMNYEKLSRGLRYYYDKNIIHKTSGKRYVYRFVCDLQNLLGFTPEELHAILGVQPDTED
Put shortly:
as §1

Another assay addresses T4, ELF5 (Homo sapiens, UniProt Q9UKW6-2 1-255).
T4 sequence: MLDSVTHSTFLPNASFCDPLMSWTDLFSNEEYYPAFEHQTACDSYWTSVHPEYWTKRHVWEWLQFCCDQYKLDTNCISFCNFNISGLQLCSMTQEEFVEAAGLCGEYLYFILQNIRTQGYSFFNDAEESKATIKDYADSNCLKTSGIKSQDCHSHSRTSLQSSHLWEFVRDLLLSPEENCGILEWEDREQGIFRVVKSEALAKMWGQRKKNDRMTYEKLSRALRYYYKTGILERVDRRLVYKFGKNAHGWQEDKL
In outline: as §1

The target of another assay is T5, ETV3 (Homo sapiens, UniProt P41162-2 1-143).
T5 sequence: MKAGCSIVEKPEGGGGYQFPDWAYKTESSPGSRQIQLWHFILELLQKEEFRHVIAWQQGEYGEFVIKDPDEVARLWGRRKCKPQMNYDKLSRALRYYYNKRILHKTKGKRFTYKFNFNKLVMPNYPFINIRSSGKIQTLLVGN
Put shortly: as §1

The target of the next assay is ETV6 (Homo sapiens, UniProt P41212 1-452). In outline: as §1
Sequence of ETV6 (P41212 whole entry): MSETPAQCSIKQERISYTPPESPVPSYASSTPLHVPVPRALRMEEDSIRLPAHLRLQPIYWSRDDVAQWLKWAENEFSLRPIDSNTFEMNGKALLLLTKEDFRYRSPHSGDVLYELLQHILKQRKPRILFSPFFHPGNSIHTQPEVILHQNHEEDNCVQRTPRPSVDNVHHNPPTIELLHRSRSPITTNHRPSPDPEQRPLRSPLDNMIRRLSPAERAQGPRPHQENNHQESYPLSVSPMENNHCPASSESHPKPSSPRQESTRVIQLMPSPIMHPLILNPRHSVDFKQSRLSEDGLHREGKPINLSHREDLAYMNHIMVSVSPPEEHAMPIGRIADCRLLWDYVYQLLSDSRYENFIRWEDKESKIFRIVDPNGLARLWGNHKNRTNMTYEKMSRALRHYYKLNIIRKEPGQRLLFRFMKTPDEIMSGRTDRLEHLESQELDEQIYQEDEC
Another assay has as its target T6, ETV7 (Homo sapiens, UniProt Q9Y603 1-341).
T6 sequence: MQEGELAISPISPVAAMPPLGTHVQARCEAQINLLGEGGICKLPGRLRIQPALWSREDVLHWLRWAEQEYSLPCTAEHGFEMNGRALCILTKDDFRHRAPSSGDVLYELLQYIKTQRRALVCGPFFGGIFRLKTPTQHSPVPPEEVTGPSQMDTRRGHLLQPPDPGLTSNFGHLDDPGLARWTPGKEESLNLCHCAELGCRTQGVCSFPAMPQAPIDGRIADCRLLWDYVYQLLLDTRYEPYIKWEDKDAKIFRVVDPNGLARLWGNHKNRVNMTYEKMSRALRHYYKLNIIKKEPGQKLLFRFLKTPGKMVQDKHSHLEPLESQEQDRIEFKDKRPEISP
In outline:
as §1

A further assay deals with T7, SPDEF (Homo sapiens, UniProt O95238 1-335).
T7 sequence: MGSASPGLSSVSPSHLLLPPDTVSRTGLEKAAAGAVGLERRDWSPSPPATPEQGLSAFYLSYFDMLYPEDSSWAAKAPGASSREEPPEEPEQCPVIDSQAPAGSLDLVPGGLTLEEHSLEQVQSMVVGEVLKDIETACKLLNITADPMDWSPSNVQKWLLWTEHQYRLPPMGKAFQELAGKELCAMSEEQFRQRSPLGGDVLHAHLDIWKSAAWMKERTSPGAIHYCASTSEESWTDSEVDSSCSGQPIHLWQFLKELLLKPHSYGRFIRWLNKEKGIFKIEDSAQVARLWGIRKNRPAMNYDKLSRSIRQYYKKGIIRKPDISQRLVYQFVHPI
Put shortly:
as §1

Turning to GCCCCC, the binding signal with ERF was 1.24 fold enrichment (6-mer frequency, TF over GST control); with ETV3L, 1.16 fold enrichment (6-mer frequency, TF over GST control); with ETS2, 1.03 fold enrichment (6-mer frequency, TF over GST control); with ELF5, 1.04 fold enrichment (6-mer frequency, TF over GST control); in the assay with ETV3, 1.21 fold enrichment (6-mer frequency, TF over GST control); with ETV6, 1.05 fold enrichment (6-mer frequency, TF over GST control).

In the case of CGATCA, the binding signal was 1.09 fold enrichment (6-mer frequency, TF over GST control) with ERF; 1.1 fold enrichment (6-mer frequency, TF over GST control) with ETV3L; 1.19 fold enrichment (6-mer frequency, TF over GST control) with ETS2; 1.08 fold enrichment (6-mer frequency, TF over GST control) with ETV7; 1.1 fold enrichment (6-mer frequency, TF over GST control) with ETV3; 1.05 fold enrichment (6-mer frequency, TF over GST control) with ETV6.

On to CATGGG, for which the binding signal with ERF was 1.01 fold enrichment (6-mer frequency, TF over GST control); in the assay with ETV3L, 1.14 fold enrichment (6-mer frequency, TF over GST control); with ETV7 it was 1.03 fold enrichment (6-mer frequency, TF over GST control); with ELF5, 1.04 fold enrichment (6-mer frequency, TF over GST control); with ETV6, 1.01 fold enrichment (6-mer frequency, TF over GST control).

For the sequence TAGGTC, the binding signal is 1.01 fold enrichment (6-mer frequency, TF over GST control) with ERF; 1.02 fold enrichment (6-mer frequency, TF over GST control) with ETV3L; 1.05 fold enrichment (6-mer frequency, TF over GST control) in the assay with SPDEF; 1.11 fold enrichment (6-mer frequency, TF over GST control) with ETV7; 1.02 fold enrichment (6-mer frequency, TF over GST control) in the assay with ELF5; 1.04 fold enrichment (6-mer frequency, TF over GST control) in the assay with ETV3.

In the case of CTATAG, the binding signal is 1.03 fold enrichment (6-mer frequency, TF over GST control) in the assay with ERF; 1.05 fold enrichment (6-mer frequency, TF over GST control) in the assay with ETV3L; 1 fold enrichment (6-mer frequency, TF over GST control) with ETS2; 1.05 fold enrichment (6-mer frequency, TF over GST control) in the assay with ELF5; 1.09 fold enrichment (6-mer frequency, TF over GST control) in the assay with ETV3; 1.04 fold enrichment (6-mer frequency, TF over GST control) with ETV6.

Regarding CTACAG, the binding signal with ERF is 1.01 fold enrichment (6-mer frequency, TF over GST control); in the assay with ETV3L, 1.13 fold enrichment (6-mer frequency, TF over GST control); in the assay with SPDEF it was 1.09 fold enrichment (6-mer frequency, TF over GST control); with ELF5, 1.08 fold enrichment (6-mer frequency, TF over GST control); with ETV6, 1.03 fold enrichment (6-mer frequency, TF over GST control).

Turning to TAGTAA, the binding signal with ERF is 1.09 fold enrichment (6-mer frequency, TF over GST control); with ETV3L, 1.04 fold enrichment (6-mer frequency, TF over GST control); with SPDEF it was 1.02 fold enrichment (6-mer frequency, TF over GST control); with ETV7 it was 1.16 fold enrichment (6-mer frequency, TF over GST control); with ELF5 it was 1.04 fold enrichment (6-mer frequency, TF over GST control); with ETV3, 1.06 fold enrichment (6-mer frequency, TF over GST control). Further, the binding signal with ETV6 was 1.07 fold enrichment (6-mer frequency, TF over GST control).

For ATCATT, the binding signal was 1.13 fold enrichment (6-mer frequency, TF over GST control) with ERF; 1.07 fold enrichment (6-mer frequency, TF over GST control) with ETV3L; 1.01 fold enrichment (6-mer frequency, TF over GST control) with ETS2; 1.01 fold enrichment (6-mer frequency, TF over GST control) in the assay with ETV7; 1.06 fold enrichment (6-mer frequency, TF over GST control) with ETV6.

Consider TCTGGG, for which the binding signal in the assay with ERF is 1.16 fold enrichment (6-mer frequency, TF over GST control); in the assay with ETV3L, 1.11 fold enrichment (6-mer frequency, TF over GST control); with SPDEF, 1.07 fold enrichment (6-mer frequency, TF over GST control); with ETV7, 1.07 fold enrichment (6-mer frequency, TF over GST control); with ELF5, 1.08 fold enrichment (6-mer frequency, TF over GST control); with ETV3, 1.09 fold enrichment (6-mer frequency, TF over GST control). The binding signal in the assay with ETV6 is 1.14 fold enrichment (6-mer frequency, TF over GST control).

For the sequence CACCAA, the binding signal with ERF was 1.18 fold enrichment (6-mer frequency, TF over GST control); with ETV3L, 1.06 fold enrichment (6-mer frequency, TF over GST control); with SPDEF, 1.03 fold enrichment (6-mer frequency, TF over GST control); with ELF5 it was 1.03 fold enrichment (6-mer frequency, TF over GST control); with ETV3 it was 1.1 fold enrichment (6-mer frequency, TF over GST control); in the assay with ETV6, 1.07 fold enrichment (6-mer frequency, TF over GST control).

With GCCGAT, the binding signal in the assay with ERF was 1.13 fold enrichment (6-mer frequency, TF over GST control); in the assay with ETV3L it was 1.07 fold enrichment (6-mer frequency, TF over GST control); in the assay with ETV7, 1.12 fold enrichment (6-mer frequency, TF over GST control); in the assay with ETV3, 1.18 fold enrichment (6-mer frequency, TF over GST control); with ETV6 it was 1.2 fold enrichment (6-mer frequency, TF over GST control).

With GCTCGA, the binding signal with ERF is 1.24 fold enrichment (6-mer frequency, TF over GST control); in the assay with ETV3L, 1.26 fold enrichment (6-mer frequency, TF over GST control); in the assay with ETS2, 1.19 fold enrichment (6-mer frequency, TF over GST control); with ETV7 it was 1.11 fold enrichment (6-mer frequency, TF over GST control); in the assay with ELF5 it was 1.1 fold enrichment (6-mer frequency, TF over GST control); in the assay with ETV3, 1.14 fold enrichment (6-mer frequency, TF over GST control). Also, in the assay with ETV6, the binding signal is 1.25 fold enrichment (6-mer frequency, TF over GST control).

As for AAGACT, the binding signal is 1.16 fold enrichment (6-mer frequency, TF over GST control) in the assay with ERF; 1.04 fold enrichment (6-mer frequency, TF over GST control) with ETV3L; 1.07 fold enrichment (6-mer frequency, TF over GST control) with ETS2; 1.08 fold enrichment (6-mer frequency, TF over GST control) with ETV7; 1.15 fold enrichment (6-mer frequency, TF over GST control) with ELF5; 1.12 fold enrichment (6-mer frequency, TF over GST control) with ETV3. In the assay with ETV6, the binding signal is 1.13 fold enrichment (6-mer frequency, TF over GST control).

As for CCGAAG, the binding signal with ERF was 1.16 fold enrichment (6-mer frequency, TF over GST control); in the assay with ETV3L, 1.02 fold enrichment (6-mer frequency, TF over GST control); with ETS2, 1.08 fold enrichment (6-mer frequency, TF over GST control); with ETV3 it was 1.02 fold enrichment (6-mer frequency, TF over GST control).

For AGACTT, the binding signal is 1.02 fold enrichment (6-mer frequency, TF over GST control) in the assay with ERF; 1 fold enrichment (6-mer frequency, TF over GST control) in the assay with ETS2; 1.02 fold enrichment (6-mer frequency, TF over GST control) with ETV7; 1.2 fold enrichment (6-mer frequency, TF over GST control) in the assay with ELF5; 1.09 fold enrichment (6-mer frequency, TF over GST control) with ETV3; 1.04 fold enrichment (6-mer frequency, TF over GST control) with ETV6.
